Measurements: PubChem BioAssay (EPA / NIEHS)
The source made the active and inactive calls. The calls were made as follows: active = hit-call score of the fitted dose curve at least 0.9, where 1 is the maximum; inactive = score below 0.9.

What was measured:
[1] = ATG_E_Box_CIS: Attagene CIS-FACTORIAL HepG2 Assay for human Enhancer Box (E-box) (AID 2282936); settings: HepG2 E-box cis-reporter transcription, actives raise or lower the signal
Procedure, shortened: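 Endogenous transcription factor activity was sensed in human HepG2 liver cells through transfected cis-promoter reporter units. After 24 h of dosing, total RNA was reverse-transcribed and reporter cDNA resolved by capillary electrophoresis.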

[2] = ATG_M_61_CIS: Attagene CIS-FACTORIAL HepG2 Assay for M61 Transcription Factor (Internal Marker) (AID 2282937); settings: HepG2 Attagene CIS-FACTORIAL M61 internal marker reporter; actives raise or lower the signal
Procedure, shortened: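 Human liver HepG2, transient MRTU transfection (cis promoter elements), 24 h compound. Total RNA → oligo(dT) RT → PCR → FAM label → HpaI → CE. Internal background marker; bidirectional fitting, DMSO = baseline.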

[3] = ATG_EGR_CIS: Attagene CIS-FACTORIAL HepG2 Assay for human Early Growth Response 1 (EGR1) (AID 2282938); settings: HepG2 Attagene CIS-FACTORIAL EGR reporter mRNA; actives raise or lower the signal
Procedure, shortened: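 Transient transfection of human HepG2 with multiple cis-regulated reporter units, chemical exposure 24 h, total RNA isolated. Reverse transcription, PCR, fluorescent labelling and capillary electrophoresis quantify reporter transcripts; activity fitted bidirectionally against DMSO.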

[4] = ATG_M_19_CIS: Attagene CIS-FACTORIAL HepG2 Assay for M19 Transcription Factor (Internal Marker) (AID 2282939); settings: HepG2 Attagene CIS-FACTORIAL M19 internal marker reporter; actives raise or lower the signal
Procedure, shortened: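 Internal marker readout, fitted in both directions against DMSO, from HepG2 cells carrying transfected cis-element reporter constructs; RT-PCR and capillary electrophoresis of reporter mRNA after 24 h exposure.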

[5] = ATG_Ets_CIS: Attagene CIS-FACTORIAL HepG2 Assay for human Erythroblast Transformation Specific (ETS) (AID 2282941); settings: HepG2 ETS cis-reporter transcription, actives raise or lower the signal
Procedure, shortened: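 Multiplexed reporter transcript profiling: HepG2, 24 h treatment, total RNA to cDNA, PCR, 6-FAM labelling, HpaI cut, capillary electrophoresis. Gain- or loss-of-signal fitted against DMSO.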

[6] = molecular target: Hepatocyte nuclear factor 3-beta (Homo sapiens) (UniProt Q9Y261); assay: ATG_FoxA2_CIS: Attagene CIS-FACTORIAL HepG2 Assay for human Forkhead box A2 (FOXA2) (AID 2282942); settings: HepG2 cis-reporter transcription factor activity, 24 h; actives raise or lower the signal
Procedure, shortened: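 Transient MRTU transfection of HepG2 liver cells; 24 h treatment; total RNA → oligo(dT) RT → PCR → FAM primer extension → HpaI cut → CE. Bidirectional fit vs DMSO.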

[7] = ATG_FoxO_CIS: Attagene CIS-FACTORIAL HepG2 Assay for human Forkhead box O (FoxO) (AID 2282943); settings: HepG2 Attagene cis-reporter, FoxO element, mRNA; actives raise or lower the signal
Procedure, shortened: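 Values reflect reporter mRNA induction or loss in HepG2 cells 24 h post-dosing, fitted bidirectionally with DMSO as negative control and baseline. Detection used RT-PCR and fluorescence capillary electrophoresis.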

[8] = ATG_GATA_CIS: Attagene CIS-FACTORIAL HepG2 Assay for human GATA Binding Protein (AID 2282944); settings: HepG2 GATA cis-element reporter, Attagene multiplex mRNA; actives raise or lower the signal
Procedure, shortened: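 Reporter transcripts from a GATA cis-regulated unit, among multiplexed reporters in transfected HepG2 cells, were measured by RT-PCR with capillary electrophoresis after 24 h dosing. Induction or loss scored relative to DMSO.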

[9] = ATG_GLI_CIS: Attagene CIS-FACTORIAL HepG2 Assay for human Zinc Finger Protein GLI1 (AID 2282945); settings: HepG2, Attagene cis-factorial reporter mRNA, GLI element; actives raise or lower the signal
Procedure, shortened: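 HepG2 cells transiently transfected with cis-promoter multiplexed reporter units report endogenous transcription factor activity. After 24 h chemical exposure, reporter mRNA was quantified by RT-PCR, 6-FAM labelling, HpaI digestion and capillary electrophoresis, with bidirectional fitting against DMSO.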

[10] = molecular target: Bile acid receptor (Homo sapiens) (UniProt Q96RI1); assay: ATG_IR1_CIS: Attagene CIS-FACTORIAL HepG2 Assay for human Nuclear Receptor Subfamily 1 Group H Member 4 (NR1H4), IR1 submotif (AID 2282946); settings: IR1 reporter transcription, actives raise or lower the signal
Procedure, shortened: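 Readout: reporter transcript levels by RT-PCR with fluorescent capillary electrophoresis, from HepG2 cells transiently transfected with multiplexed cis-regulated reporters and dosed 24 h. Gain- or loss-of-signal fitted versus DMSO negative control.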

[11] = ATG_GRE_CIS: Attagene CIS-FACTORIAL HepG2 Assay for human Glucocorticoid Response Elements (GRE) (AID 2282947); settings: HepG2 GRE cis-reporter, Attagene multiplex mRNA; actives raise or lower the signal
Procedure, shortened: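 Cells (HepG2) bearing transfected cis-promoter reporter transcription units were treated with chemical for 24 hours. Reporter mRNA was measured via RT-PCR with capillary electrophoresis, and activity was fitted in both directions relative to DMSO.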

[12] = ATG_ISRE_CIS: Attagene CIS-FACTORIAL HepG2 Assay for human Interferon Regulatory Factor 1 (IRF1) binding to an Interferon-Stimulated Response Element (ISRE) (AID 2282948); settings: HepG2 ISRE cis-reporter (Attagene), mRNA transcription readout; actives raise or lower the signal
Procedure, shortened: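 Signal reflects induction or loss of ISRE-linked reporter mRNA in transiently transfected HepG2 cells after a 24 h treatment, detected by fluorescent RT-PCR fragments on capillary electrophoresis and normalised to DMSO.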

[13] = ATG_M_32_CIS: Attagene CIS-FACTORIAL HepG2 Assay for M32 Transcription Factor (Internal Marker) (AID 2282949); settings: HepG2 Attagene cis-factorial M32 reporter, mRNA; actives raise or lower the signal;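 also: background control marker of the multiplexed CIS panel rather than a real target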
Procedure, shortened: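 HepG2 transfectants (cis-regulated reporter transcription units) dosed 24 h. Reporter mRNA by RT-PCR plus CE, analysed as gain or loss relative to DMSO.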

[14] = ATG_M_06_CIS: Attagene CIS-FACTORIAL HepG2 Assay for M06 Transcription Factor (Internal Marker) (AID 2282950); settings: HepG2 Attagene CIS-FACTORIAL M06 internal marker reporter; actives raise or lower the signal
Procedure, shortened: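 Serves as a background control readout. Transfected HepG2 exposed to compounds for 24 h, then reporter transcripts quantified by fluorescent RT-PCR and capillary electrophoresis. Both directions fitted against DMSO baseline.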

[15] = molecular target: Hepatocyte nuclear factor 6 (Homo sapiens) (UniProt Q9UBC0); assay: ATG_HNF6_CIS: Attagene CIS-FACTORIAL HepG2 Assay for human Hepatocyte Nuclear Factor 6 (HNF6) (AID 2282952); settings: HepG2 Attagene cis-factorial HNF6 reporter transcription; actives raise or lower the signal
Procedure, shortened: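 Endogenous transcription factor activity in human HepG2 liver cells was captured through cis-regulated reporter constructs. After 24 h treatment, reporter mRNA was measured by RT-PCR with capillary electrophoresis, and activity was fitted in both directions relative to DMSO.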

[16] = molecular target: Heat shock factor protein 1 (Homo sapiens) (UniProt Q00613); assay: ATG_HSE_CIS: Attagene CIS-FACTORIAL HepG2 Assay for human Heat Shock Transcription Factor 1 (HSE) (AID 2282953); settings: HepG2 HSE cis-reporter, Attagene RNA transcription; actives raise or lower the signal
Procedure, shortened: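 Endogenous transcription factor activity in transiently transfected HepG2, read as reporter mRNA by RT-PCR with fluorescent capillary electrophoresis after 24 h. Gain or loss of signal fitted versus DMSO baseline.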

[17] = ATG_MRE_CIS: Attagene CIS-FACTORIAL HepG2 Assay for human Metal Responsive Element (MRE) (AID 2282954); settings: HepG2 MRE cis-reporter transcription, Attagene multiplex; actives raise or lower the signal
Procedure, shortened: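 Cells were transfected with cis-promoter reporter transcription units, then dosed for 24 h. RNA was reverse-transcribed, amplified, fluorescently labelled and resolved by capillary electrophoresis, and activity was fitted in both directions relative to DMSO.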

[18] = ATG_PBREM_CIS: Attagene CIS-FACTORIAL HepG2 Assay for human Phenobarbital-responsive Enhancer Module (PBREM) (AID 2282955); settings: HepG2 PBREM cis-reporter, Attagene multiplexed transcription; actives raise or lower the signal
Procedure, shortened: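 Endogenous transcription factors in human liver HepG2 cells drive a PBREM cis-element reporter, whose transcript level after 24 h treatment is quantified by RT-PCR with capillary electrophoresis; activity fitted in both directions against DMSO.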

[19] = molecular target: Hypoxia-inducible factor 1-alpha (Homo sapiens) (UniProt Q16665); assay: ATG_HIF1a_CIS: Attagene CIS-FACTORIAL HepG2 Assay for human Hypoxia Inducible Factor 1 (HIF1A) (AID 2282951); settings: HepG2 Attagene cis-factorial HIF1a reporter transcription; actives raise or lower the signal
Procedure, shortened: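 Transient MRTU transfection of human HepG2 liver cells, 24 h compound treatment, then total RNA isolation, oligo(dT) reverse transcription, PCR amplification, fluorescent labelling and capillary electrophoresis of reporter fragments. Gain or loss relative to DMSO.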

Measured: AC50

Chain of Hepatocyte nuclear factor 3-beta (Homo sapiens) (Q9Y261 whole entry, looked up): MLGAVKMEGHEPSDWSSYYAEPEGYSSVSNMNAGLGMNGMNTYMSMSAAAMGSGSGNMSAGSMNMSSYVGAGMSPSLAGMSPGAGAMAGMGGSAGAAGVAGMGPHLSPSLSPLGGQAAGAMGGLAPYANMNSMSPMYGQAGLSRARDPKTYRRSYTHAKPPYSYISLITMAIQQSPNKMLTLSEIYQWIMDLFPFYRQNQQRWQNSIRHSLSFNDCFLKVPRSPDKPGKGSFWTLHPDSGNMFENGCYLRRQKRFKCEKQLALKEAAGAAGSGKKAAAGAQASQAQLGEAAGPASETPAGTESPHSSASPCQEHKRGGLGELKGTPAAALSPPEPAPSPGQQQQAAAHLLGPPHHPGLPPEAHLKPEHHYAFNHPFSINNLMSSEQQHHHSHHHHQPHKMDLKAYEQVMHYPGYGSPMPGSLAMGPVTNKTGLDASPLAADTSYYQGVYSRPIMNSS
Chain of Hypoxia-inducible factor 1-alpha (Homo sapiens) (Q16665 whole entry, looked up, the tested form may be a part): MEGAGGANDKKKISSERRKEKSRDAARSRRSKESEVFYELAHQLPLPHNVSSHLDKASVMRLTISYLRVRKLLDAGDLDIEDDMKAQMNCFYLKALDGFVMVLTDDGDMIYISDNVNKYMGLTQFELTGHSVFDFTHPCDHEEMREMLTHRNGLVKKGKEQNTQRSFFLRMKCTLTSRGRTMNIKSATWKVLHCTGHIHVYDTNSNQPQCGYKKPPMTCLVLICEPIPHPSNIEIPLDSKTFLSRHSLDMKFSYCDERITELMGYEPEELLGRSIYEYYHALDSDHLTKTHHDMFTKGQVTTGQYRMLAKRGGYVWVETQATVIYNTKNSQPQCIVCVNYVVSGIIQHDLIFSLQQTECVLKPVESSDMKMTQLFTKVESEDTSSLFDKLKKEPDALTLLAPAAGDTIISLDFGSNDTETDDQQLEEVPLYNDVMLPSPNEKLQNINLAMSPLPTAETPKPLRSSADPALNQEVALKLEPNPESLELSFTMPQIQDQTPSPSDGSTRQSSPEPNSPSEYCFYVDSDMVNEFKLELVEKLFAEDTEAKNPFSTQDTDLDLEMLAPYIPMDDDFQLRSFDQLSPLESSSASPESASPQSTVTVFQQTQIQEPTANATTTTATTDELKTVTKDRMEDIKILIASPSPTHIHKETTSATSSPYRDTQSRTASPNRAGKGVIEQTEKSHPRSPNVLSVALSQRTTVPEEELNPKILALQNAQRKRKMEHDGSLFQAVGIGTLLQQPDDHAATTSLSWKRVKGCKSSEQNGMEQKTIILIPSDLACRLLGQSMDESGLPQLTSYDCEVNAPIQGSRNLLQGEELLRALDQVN
Chain of Hepatocyte nuclear factor 6 (Homo sapiens) (Q9UBC0 whole entry, looked up): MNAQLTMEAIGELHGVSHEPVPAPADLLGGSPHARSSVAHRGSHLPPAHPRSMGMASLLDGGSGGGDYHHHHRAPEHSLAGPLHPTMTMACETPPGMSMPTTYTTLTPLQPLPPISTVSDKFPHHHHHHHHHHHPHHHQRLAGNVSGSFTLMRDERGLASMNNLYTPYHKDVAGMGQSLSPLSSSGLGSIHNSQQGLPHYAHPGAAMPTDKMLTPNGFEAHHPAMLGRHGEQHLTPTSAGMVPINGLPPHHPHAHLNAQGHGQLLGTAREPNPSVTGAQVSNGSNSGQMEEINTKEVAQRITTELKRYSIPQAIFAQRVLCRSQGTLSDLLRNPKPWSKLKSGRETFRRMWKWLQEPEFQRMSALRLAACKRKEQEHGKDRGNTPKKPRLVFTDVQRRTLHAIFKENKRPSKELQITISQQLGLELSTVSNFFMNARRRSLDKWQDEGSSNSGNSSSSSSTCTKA
Chain of Heat shock factor protein 1 (Homo sapiens) (Q00613 whole entry, looked up): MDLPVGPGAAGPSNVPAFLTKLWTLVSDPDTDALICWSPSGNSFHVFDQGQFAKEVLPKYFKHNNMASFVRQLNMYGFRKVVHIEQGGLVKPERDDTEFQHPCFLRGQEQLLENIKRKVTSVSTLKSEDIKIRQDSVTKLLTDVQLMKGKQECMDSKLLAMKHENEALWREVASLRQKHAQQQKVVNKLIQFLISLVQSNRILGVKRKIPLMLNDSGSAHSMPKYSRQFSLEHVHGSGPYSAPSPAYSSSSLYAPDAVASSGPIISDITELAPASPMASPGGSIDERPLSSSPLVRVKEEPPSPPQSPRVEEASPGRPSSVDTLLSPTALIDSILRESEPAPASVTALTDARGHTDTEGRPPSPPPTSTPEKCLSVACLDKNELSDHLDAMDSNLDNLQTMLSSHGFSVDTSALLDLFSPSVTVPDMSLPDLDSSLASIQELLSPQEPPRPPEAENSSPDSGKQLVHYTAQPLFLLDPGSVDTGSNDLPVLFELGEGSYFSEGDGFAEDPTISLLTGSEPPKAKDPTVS
Chain of Bile acid receptor (Homo sapiens) (Q96RI1 whole entry, looked up): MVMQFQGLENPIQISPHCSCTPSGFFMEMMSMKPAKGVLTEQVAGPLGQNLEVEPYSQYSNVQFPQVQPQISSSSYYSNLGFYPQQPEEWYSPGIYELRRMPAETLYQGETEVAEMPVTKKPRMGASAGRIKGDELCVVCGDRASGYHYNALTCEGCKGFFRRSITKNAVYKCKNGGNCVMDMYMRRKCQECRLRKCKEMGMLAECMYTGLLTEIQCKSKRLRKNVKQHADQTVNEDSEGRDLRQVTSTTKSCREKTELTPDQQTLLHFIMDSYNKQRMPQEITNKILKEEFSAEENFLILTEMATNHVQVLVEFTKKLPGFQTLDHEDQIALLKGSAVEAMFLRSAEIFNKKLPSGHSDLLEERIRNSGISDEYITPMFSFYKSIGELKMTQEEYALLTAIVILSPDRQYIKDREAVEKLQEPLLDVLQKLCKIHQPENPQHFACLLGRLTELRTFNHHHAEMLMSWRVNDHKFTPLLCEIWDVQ

O=S(=O)(O)C(F)(F)C(F)(F)C(F)(F)C(F)(F)C(F)(F)C(F)(F)F
not listed: [19]
inactive: all other assays above

O=C(NC(=O)c1cc(F)c(F)cc1Cl)Nc1cc(F)ccc1N1CCC(C(=O)O)CC1
not listed: [10] | [18]
inactive: all other assays above

CCOCCOC(C)=O
not listed: [10] | [12] | [18]
inactive: all other assays above

Cc1ccc(O)c(C)c1
not listed: [10] | [18]
inactive: all other assays above

CC(c1ccc(O)cc1)(c1ccc(O)cc1)c1ccc(O)cc1
active: [1] 14.7 µM | [3] 12.8 µM | [10] 11.1 µM | [12] 16.1 µM | [19] 13.8 µM | [15] 18.6 µM | [17] 13.5 µM
inactive: all other assays above

O=S(=O)(O)C(F)(F)C(F)(F)C(F)(F)C(F)(F)F
not listed: [10] | [19]
inactive: all other assays above

Cc1ccccc1[N+](=O)[O-]
not listed: [10] | [12] | [16] | [19]
inactive: all other assays above

CN(C)CCO
not listed: [10] | [12]
inactive: all other assays above
